Values joined by “and” are separate entries in the source; they are usually repeats but may differ in a detail not shown here. Identical values can stand only once. The campaign covered roughly 16,000 compounds. About 5,700 (36%) were called active. About 24% were inconclusive and are not listed. Calls follow the shape of the dose curve; as a rule, active = well fitted curve in the direction sought with a large enough effect; inconclusive = small, poorly fitted or top-dose-only effect, or effect the other way; inactive = no such curve, though single readings can be large or run the other way. The list shows a part of the results.
Target: Cytochrome P450 1A2 (Homo sapiens) (UniProt P05177)
Sequence (P05177 whole entry, looked up): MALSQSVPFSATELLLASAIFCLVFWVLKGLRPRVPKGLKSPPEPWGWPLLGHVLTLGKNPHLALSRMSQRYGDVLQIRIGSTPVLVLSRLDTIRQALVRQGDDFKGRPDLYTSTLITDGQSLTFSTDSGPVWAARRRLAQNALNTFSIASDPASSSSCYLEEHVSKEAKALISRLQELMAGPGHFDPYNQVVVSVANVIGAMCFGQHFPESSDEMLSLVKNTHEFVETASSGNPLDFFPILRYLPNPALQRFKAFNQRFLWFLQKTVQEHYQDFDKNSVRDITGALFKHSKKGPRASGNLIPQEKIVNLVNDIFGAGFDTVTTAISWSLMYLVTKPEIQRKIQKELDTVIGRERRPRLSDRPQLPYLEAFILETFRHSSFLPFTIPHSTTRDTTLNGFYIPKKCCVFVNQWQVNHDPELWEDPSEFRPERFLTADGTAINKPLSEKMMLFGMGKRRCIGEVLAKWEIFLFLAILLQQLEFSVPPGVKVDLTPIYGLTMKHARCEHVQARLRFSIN
Experiment: Cytochrome panel assay with activity outcomes
Settings: recombinant CYP, pro-luciferin dealkylation, luminescence, p450-cyp1a2; series mostly up to 57.1 µM; activity, negative = inhibition: at the top concentration
% is scaled to controls: 0 for no effect and ±100 for the full control effect.

| SMILES | activity, negative = inhibition | AC50 |
| --- | --- | --- |
| CO[C@H]1COC(=O)C/C=C\[C@H](C)[C@@H](NS(=O)(=O)c2ccc(C)cc2)COC(=O)CCC[C@@H]1C | 1.16% [at 11.4 µM] (inactive) | – |
| Cc1ccc(C(N)=Nc2ccccc2)cc1 | -14.7% [at 11.4 µM] (inactive) | – |
| CCNc1ncc2nc(-c3ccc(Cl)cc3)c(=O)n(Cc3cccc(OC)c3)c2n1 | -13.6% (inactive) | – |
| CC(=O)OC[C@@H]1O[C@@H](O/N=C2/C[C@@H](O)[C@@H](O)[C@@H]3[C@@H]4C(=O)N(C(C)(C)C)C(=O)[C@H]4CC[C@@H]23)[C@H](OC(C)=O)[C@H](OC(C)=O)[C@@H]1OC(C)=O | -1.47% [at 11.4 µM] (inactive) | – |
| COc1cc2c(CCNC(C)=O)c[nH]c2cc1Cl | – | 126 nM (active) |
| Cn1c(=O)c(-c2ccc(Cl)cc2)nc2cnc(Oc3ccccc3)nc21 | – | 200 nM (active) |
| Cc1c(N(C)CS(=O)(=O)O)c(=O)n(-c2ccccc2)n1C | -11.4% [at 25.6 µM] (inactive) | – |
| C[C@@H]1O[C@@H](n2cc(F)c(=O)[nH]c2=O)[C@H](O)[C@@H]1O | -4.19% (inactive) | – |
| CN1CCN(c2ccc([N+](=O)[O-])cc2S(=O)(=O)N2CCOCC2)CC1 | 6.31% (inactive) | – |
| CN1c2ccccc2C(O)=C(C(=O)Nc2ccccc2)S1(=O)=O | 22.2% (inactive) | – |
| COCCNc1ncnc2ccc(-c3cccnc3)cc12 | – | 200 nM (active) |
| NS(=O)(=O)c1ccc(N=Nc2c(O)c(C(=O)O)cc3ccccc23)cc1 | -20.8% [at 11.4 µM] (inactive) | – |
| CCCCCSc1nncc(=O)[nH]1 | -14.7% (inactive) | – |
| CCC(NC(=O)Nc1cc(OC)c(OC)c(OC)c1)(C(F)(F)F)C(F)(F)F | -26.6% (inactive) | – |
| c1ccc2c(c1)-c1nc3ccccc3cc1[C@H]2N1CCOCC1 | – | 1260 nM (active) |
| COC(=O)C(NS(=O)(=O)c1ccc(NC(C)=O)cc1)C(C)C (stereo not given) | -19.1% (inactive) | – |
| COc1ccc(-n2c(=O)c(-c3ccc(F)cc3)nc3cncnc32)cc1 | -21.4% (inactive) | – |
| COc1ccc2[nH]cc(CCNc3ccnc(-c4cccc(NS(C)(=O)=O)c4)n3)c2c1 | – | 1580 nM (active) |
| CCCn1nc(C(=O)NCC(C)(C)N2CCOCC2)c2ccccc2c1=O | -25.2% (inactive) | – |
| CC(C)C(NC(=O)C1CCCCC1)C(=O)NCc1ccccn1 (stereo not given) | -3.6% (inactive) | – |

| SMILES | activity, negative = inhibition | AC50 |
| --- | --- | --- |
| Cn1c(=O)[nH]c(=O)c2c1nc(CN(Cc1ccccc1)Cc1ccccc1)n2CCN1CCOCC1 | 2.25% (inactive) | – |
| O=C(Nc1cccc(-c2cn3cccnc3n2)c1)c1ccco1 | – | 31.6 nM (active) |
| O=C(NNC(=S)Nc1ccccc1)C1CC1 | -21.2% (inactive) | – |
| C=CCNc1oc(/C=C/c2ccccc2)nc1C#N | – | 3550 nM (active) |
| O=C(CSc1nc2ccccc2s1)Nc1nccs1 | – | 2240 nM (active) |
| COc1ccc2c(C=Nc3c(C)n(C)n(-c4ccccc4)c3=O)c(O)n(Cc3ccco3)c(=O)c2c1 | -11.1% (inactive) | – |
| OC[C@@H]1O[C@@H](n2cnc3c(NC4CCCCC4)ncnc32)[C@@H](O)[C@H]1O | -19.5% (inactive) | – |
| CCCCc1nc(SCC(=O)Nc2ncccn2)n[nH]1 | -22.5% (inactive) | – |
| COc1ccc(-c2nc3cnc(N4CCNCC4)nc3n(C3CC3)c2=O)cc1 | – | 6310 nM (active) |
| O=C(O)C(Cc1cccs1)C(=O)O | -2.09% [at 2.29 µM] (inactive) | – |
| CN(C)c1ccc(-c2cc(N(C)Cc3ccco3)ncn2)cc1 | – | 316 nM (active) |
| O=c1c(-c2ccc(F)cc2)nc2cnc(N3CCNCC3)nc2n1C1CC1 | – | 2510 nM (active) |
| COc1ccc(O[C@H]2C=C[C@@H](c3ccccc3)O[C@H]2COC(=O)CC/C(C)=N\O[C@@H](C)c2cn([C@H](CO)Cc3ccccc3)nn2)cc1 | -0.286% [at 11.4 µM] (inactive) and -5.55% [at 11.4 µM] (inactive) | – |
| COc1ccc(S(N)(=O)=O)cc1C(=O)NCCCN1CCN(c2ccc(C)cc2)CC1 | -4.28% (inactive) | – |
| O=[N+]([O-])c1ccc(N2CCOCC2)nc1 | – | 11200 nM (active) |
| Cn1c(=O)c2c3c(sc2n2cnnc12)CCC3 | – | 8910 nM (active) |
| COCCNc1ncnc2ccc(-c3cccc(OC)c3)cc12 | – | 794 nM (active) |
| Cc1ccc(-c2nn3c(C)nnc3c3ccccc23)cc1S(=O)(=O)NCc1ccccc1 | -15.2% (inactive) | – |
| Cc1cc(C)c2c(N=NN(C)C)[nH]nc2n1 | – | 2240 nM (active) |
| Cc1nn(C)c(C)c1CNC(=O)c1cnn2c1NC(c1ccccc1)CC2C(F)(F)F (stereo not given) | -12.3% (inactive) | – |

| SMILES | activity, negative = inhibition | AC50 |
| --- | --- | --- |
| O=C(Nc1cccc(F)c1)N1CCCC2(CCN(C(=O)c3ccncc3)CC2)C1 | – | 12600 nM (active) |
| C[C@H]1COC(=O)[C@H]2CCCN2C(=O)[C@@H](C)COC(=O)[C@H](Cc2ccccc2)NC1=O | -1.22% [at 11.4 µM] (inactive) | – |
| CCOC(=O)C1=C(CSc2nc3ccccc3s2)NC(=O)NC1c1cc(C)ccc1C (stereo not given) | -22.3% (inactive) | – |
| CN(Cc1ccco1)c1cc(-c2cccc(C#N)c2)ncn1 | – | 794 nM (active) |
| CN(C)CCCNc1ncnc2nc[nH]c12 | -16.6% [at 11.4 µM] (inactive) | – |
| COc1ccc2[nH]cc(CCNc3cc(-c4ccccc4OC)ncn3)c2c1 | – | 1580 nM (active) |
| CCc1nnc(NC(=O)CSc2ncnc3c2cnn3-c2ccc(OC)cc2)s1 | -0.31% (inactive) | – |
| Cc1ccc(NCCC(=O)c2ccc(Cl)cc2)cc1 | – | 251 nM (active) |
| CCCNS(=O)(=O)c1ccc(OCC(=O)OC)cc1 | -14.8% (inactive) | – |
| COc1ccc(-c2nnn(Cc3nc(N)nc(N4CCOCC4)n3)n2)cc1OC | -27.8% (inactive) | – |
| Cc1ccc(CSc2nnc3c(n2)OC2(Nc4ccccc4-3)C(=O)Nc3ccc(F)cc32)cc1 (stereo not given) | – | 14100 nM (active) |
| N#Cc1cc(-c2ccc(Cl)cc2)cnc1Sc1ccc(F)cc1 | – | 112 nM (active) |
| COCC(=O)Nc1ccc(-c2cn3cccnc3n2)cc1 | – | 7080 nM (active) |
| O=C(NNC(=O)C1CCCCC1)c1cnccn1 | 5.27% (inactive) | – |
| CCCCCC(=O)N1CC2(CC(c3cccc(NC(=O)c4ccccc4)c3)=NO2)C[C@@H]1C(N)=O (stereo not given in full) | -22.2% (inactive) | – |
| Cc1ncc([N+](=O)[O-])n1CC(=O)NCc1ccccc1 | -24% (inactive) | – |
| COc1ccc2c(=O)c(-c3ccccc3)c(C)oc2c1 | – | 2510 nM (active) |
| CCn1c(COc2ccc(OC)cc2)nc2ccccc21 | – | 14100 nM (active) |
| CCOc1ccc(CC(=O)Nc2sc(Cc3ccccc3)c(C)c2C(N)=O)cc1OCC | -26.8% (inactive) | – |
| O=C1C2Sc3[nH]c(=O)sc3C(c3ccccc3)C2C(=O)N1c1ccc(Cl)cc1 (stereo not given) | -26.8% (inactive) | – |
